Results filed as inconclusive are left out. A structure can be active in one record and inactive in another. Activity calls are given as the source filed them. Calls follow the shape of the full dose curve.
% is scaled to controls: 0 for no effect and ±100 for the full control effect; potency is read from the fitted curve at half-maximal effect.

For the assay, the target named is Acetylcholinesterase (Homo sapiens) (UniProt P22303). Kind of assay: Acetylcholinesterase (AChE) small molecule antagonists: fluorescence cell-based qHTS assay (AID 1347398). Also: nearly all actives have a fitted effect of over 50% in size. As to conditions: SH-SY5Y cells; Potency: AChE activity; outcome: AChE activity; series mostly up to 115 µM; activity change, negative = inhibition: at the top concentration. In outline: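 Read-out is Thiolite Green fluorescence at Ex/Em = 490/520 nm, formed by reaction with thiocholine released when cellular AChE in SH-SY5Y cells hydrolyzes acetylthiocholine. Compounds were preincubated 30 min at 37 C before substrate.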
Acetylcholinesterase (Homo sapiens), sequence (P22303 whole entry, looked up): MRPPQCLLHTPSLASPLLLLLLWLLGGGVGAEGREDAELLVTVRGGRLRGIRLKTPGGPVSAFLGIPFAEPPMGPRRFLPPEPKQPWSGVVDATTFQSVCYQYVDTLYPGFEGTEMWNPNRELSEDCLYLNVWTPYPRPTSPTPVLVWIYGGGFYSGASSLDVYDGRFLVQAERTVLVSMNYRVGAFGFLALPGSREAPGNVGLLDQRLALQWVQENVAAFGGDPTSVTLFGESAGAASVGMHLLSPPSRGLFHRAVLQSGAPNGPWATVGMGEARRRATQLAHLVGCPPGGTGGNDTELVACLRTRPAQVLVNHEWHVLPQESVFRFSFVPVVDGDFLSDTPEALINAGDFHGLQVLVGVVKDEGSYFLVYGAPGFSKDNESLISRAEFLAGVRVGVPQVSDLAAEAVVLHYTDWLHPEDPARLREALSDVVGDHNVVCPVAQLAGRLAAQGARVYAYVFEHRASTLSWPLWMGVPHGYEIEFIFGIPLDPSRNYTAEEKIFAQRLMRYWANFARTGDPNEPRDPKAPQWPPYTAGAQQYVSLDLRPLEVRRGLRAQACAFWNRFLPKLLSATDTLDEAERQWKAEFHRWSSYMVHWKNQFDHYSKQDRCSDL
(In general: In qHTS, concentration-response curves come from the screen itself.)
`Cc1ccccc1CCO`: the “activity change, negative = inhibition” value is 0.479% (inactive).
The same measure, in the same setting: under `O=C(O)COc1nn(Cc2ccccc2)c2ccccc12` stands 0.775% [at 53.7 µM] (inactive); under `CCCCCCCCCCCC`, 2.71% (inactive).
`C=CC(=O)OCCOC(=O)C=C`: the “activity change, negative = inhibition” value is 2.19% (inactive).
`CC(C)Oc1ccc2c(=O)c(-c3ccccc3)coc2c1`: the Potency entry was “inactive”.
With `Fc1ccc(C(c2ccc(F)cc2)N2CCNCC2)cc1`, the “activity change, negative = inhibition” value is 3.1% [at 53.7 µM] (inactive).
As for `CCCCOCCOCCOCCCC`, the “activity change, negative = inhibition” value is 5.96% (inactive).
On to `C=Cc1ccncc1`, for which the “activity change, negative = inhibition” value is 3.56% (inactive).
Regarding `O=c1[nH]c2ccccc2n1CCCN1CCN(C(c2ccccc2)c2ccccc2)CC1`, the “activity change, negative = inhibition” value was -13.3% [at 53.7 µM] (inactive).
Consider `O=S(O)O`, for which the activity change, negative = inhibition was 0.464% [at 23.8 µM] (inactive).
Regarding `O=C(c1ccc(O)c(O)c1)c1ccc(O)cc1O`, the “activity change, negative = inhibition” value was -13.5% (inactive).
For `C=CCSSCCC`, the “activity change, negative = inhibition” value is 1.68% (inactive).
Still for that read-out and setting: the value for `Clc1ccc2c(c1)Nc1ccccc1S2` was -6.56% [at 53.7 µM] (inactive).
Consider `Oc1ccc2cc(SSc3ccc4cc(O)ccc4c3)ccc2c1`, for which the Potency result was “inactive”.
`CC(C)=CCC1C(=O)N(c2ccccc2)N(c2ccccc2)C1=O`: the “activity change, negative = inhibition” value is 3.85% [at 53.7 µM] (inactive).
Turning to `C=C(C)[C@@H]1CC=C(C)C(=O)C1`, the “activity change, negative = inhibition” value was -11.1% (inactive).
The same measure, in the same setting: the value for `NCCOCCN` was 4.36% (inactive).
In the case of `CC(=O)C(C)C`, the Potency result is “inactive”.
As to `C[Si](C)(C)O[Si](O)(O)O`, the “activity change, negative = inhibition” value is -0.883% (inactive).
The same measure, in the same setting: under `Cc1nnc(C(=O)NC(C)(C)c2nc(C(=O)NCc3ccc(F)cc3)c(O)c(=O)n2C)o1` stands 7.21% [at 53.7 µM] (inactive); under `CCC(N)(CO)CO`, 5.2% (inactive).
On to `CCC(C)(C)C(=O)O[C@H]1C[C@@H](C)C=C2C=C[C@H](C)[C@H](CC[C@@H]3C[C@@H](O)CC(=O)O3)[C@H]21`, for which the Potency entry was “inactive”.
Take `Cc1cccc(Oc2ccccc2)c1`: the “activity change, negative = inhibition” value was 3.74% (inactive).
For the compound `C=CC(=O)OCCC(=O)O`, the Potency entry was “inactive”.
As to `O=C(Nc1ccc(C(=O)O)c(O)c1)c1ccccc1`, the “activity change, negative = inhibition” value was 2.84% [at 53.7 µM] (inactive).
With `Cc1cc2c(OCC(CNC(C)(C)C)OC(=O)c3ccccc3)cccc2[nH]1` (stereo not given), the “activity change, negative = inhibition” value is -0.947% [at 53.7 µM] (inactive).
Take `O=C(NO)C1(NS(=O)(=O)c2ccc(Oc3ccc(F)cc3)cc2)CCOCC1`: the “activity change, negative = inhibition” value is 10.5% (inactive).
The same measure, in the same setting: the value for `CC(C)(c1ccccc1)c1ccccc1` was -6.31% (inactive).
Regarding `CC(=O)CC(=O)Nc1ccccc1C`, the Potency result was “inactive”.
Turning to `Cc1cc(O)c2c(c1)C(=O)c1cc(O)cc(O)c1C2=O`, the Potency is 15.5 µM (active) and inactive.
On to `CN1Cc2cc(C(=O)N3CCC(C4CCNCC4)CC3)ccc2NC(CC(=O)O)C1=O` (stereo not given), for which the “activity change, negative = inhibition” value is -6.31% [at 53.7 µM] (inactive).
For `CCCCOC(=O)C(=O)OCCCC`, the “activity change, negative = inhibition” value was 2.54% (inactive).
Take `CC/C=C(\C)C=O`: the “activity change, negative = inhibition” value was 4.82% (inactive).
In the case of `O=[N+]([O-])c1ccccc1C(F)(F)F`, the Potency entry was “inactive”.
As for `CN1CCC(=C2c3ccccc3CCc3cccnc32)CC1`, the “activity change, negative = inhibition” value was 1.25% [at 53.7 µM] (inactive).
`CC1CC(OC(=O)c2ccccc2O)CC(C)(C)C1` (stereo not given): the Potency entry was “inactive”.
With `COc1nc(C)nc(NC(=O)NS(=O)(=O)c2ccccc2OCCCl)n1`, the “activity change, negative = inhibition” value was 3.42% (inactive).
`NS(=O)(=O)c1cc2c(cc1Cl)NCNS2(=O)=O`: the Potency entry is “inactive”.
Turning to `C/C(=C1\CCOC(=O)S1)N(C=O)Cc1cnc(C)nc1N`, the “activity change, negative = inhibition” value was -15.4% [at 53.7 µM] (inactive).
On to `CCCCCCCCCCCO`, for which the Potency result is “inactive”.

These data come from PubChem BioAssay (Tox21).
